Results filed as inconclusive are left out. The source made the active and inactive calls.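 The calls were made as follows, unless noted: active = viability at or under a set limit in both replicates, limit being median viability minus 3 SD (cut at about 48% in these data, passing the limit was not always enough); inconclusive = at or under the limit in just one replicate; inactive = at or above the limit in both replicates.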
Columns and labels:
[1] = Her2 expression decrease, cell viability multiplex – SKBR3 breast tumor cells, AlphaScreen, ATP viability, primary screen (AID 461;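 active = Her2 level under about 52% in both replicate screens, with viability over 70% of control, limit read from the data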;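 as to Her2 level: lower value means less Her2 protein in the cells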;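 as to viability: percent of carrier control wells set as 100% viability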); conditions: SKBR3 Her2 protein level, 18-24 h, measured here: SKBR3 viability, ATP luminescence, at 10 µM
[2] = target: Receptor tyrosine-protein kinase erbB-2 (Homo sapiens) (UniProt P04626); test: as above; conditions: 18-24 h, at 10 µM, stronger effect = lower value
[3] = reduced viability of SK-BR-3 breast cancer cells – cell-based, 24 h, human, pilot screen (AID 572;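 active = viability at or below 10% of carrier control in both of two separate runs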;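 also: compound exposure lasted between 18 and 24 h rather than exactly 24 h; 100% = carrier-treated control wells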); conditions: SK-BR-3 viability, CellTiter-Glo luminescence, at 10 µM, stronger effect = lower value
[4] = HUVEC growth inhibition – cell-based, human, primary screen (AID 575;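 active = viability at or below 30% in both replicate assays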;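 also: 100% = median of untreated cell wells with 0.1% DMSO on each plate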); conditions: HUVEC proliferation, CellTiter-Glo luminescence, 72 h; at 10 µM; stronger effect = lower value
[5] = H69AR cell proliferation blockers – human, duplicate replicates, primary screen (AID 580); conditions: H69AR lung tumor cells viability, ATP luminescence, 72 h; at 10 µM; stronger effect = lower value;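 also: 100% = mean luminescence of untreated wells and 0% = no signal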
[6] = MRP1 drug-resistance reversers in H69AR cells – cell-based, doxorubicin co-treatment, pilot screen (AID 601;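 active = viability loss from added drug above about 55%, and viability with drug at most 40%, in both replicates, limit read from the data, passing the limit was not always enough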); conditions: CellTiter-Glo, 72 h, at 10 µM; for differential viability (reversal): stronger effect = higher value
[7] = yeast transport mutant growth inhibition pilot in 384-well plates, post-Golgi transport modulator project (AID 636; in the data active = inhibition above about 31%); conditions: absorbance 615 nm, about 18 h, stronger effect = higher value
[8] = growth suppression of yeast trafficking mutant, preliminary HTS, modulators of trafficking downstream of Golgi apparatus project, 1536-format plate, OD 615 nm (AID 637; in the data active = inhibition above about 30%); conditions: yeast transport mutant growth, absorbance 615 nm, 18 h; stronger effect = higher value
[9] = S. cerevisiae growth inhibition in permissive medium (OD615), pilot counter-assay for S. cerevisiae lifespan shortening project, permissive growth control (AID 705;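 active = growth inhibition above 25% in both replicates, a cutoff set 3 SD above the mean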); conditions: OD615, 24 h, at 10 µM, stronger effect = higher value
[10] = S. cerevisiae growth inhibition in restrictive medium, OD615, pilot screen, restrictive growth control, yeast lifespan reduction project (AID 706;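 active = growth inhibition above a set limit, 3 SD over mean compound inhibition, in both replicates, cut at about 43% in these data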;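 also: modified DeaD lifespan yeast strain shifted to restrictive glucose medium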); conditions: OD615, 48 h, at 10 µM, stronger effect = higher value
[11] = doxorubicin toxicity protection in MRP-1 cells – H69AR cells, CellTiter-Glo, duplicate, MRP-1 activator project, pilot screen (AID 807;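 active = viability increase at or above a cutoff of the median across tested compounds plus 3 SD, cut at about 8.5% in these data, passing the limit was not always enough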;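 also: compound pretreatment 18-22 h then 72 h combined with doxorubicin; 0% = doxorubicin alone and 100% = vehicle without doxorubicin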); conditions: H69AR viability with doxorubicin, CellTiter-Glo luminescence; at 10 µM; stronger effect = higher value
[12] = viability of HCT116 without oncogenic beta-catenin – human colon tumor cells, pilot screen (AID 823;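 active = cell viability at or below a set limit in both duplicate runs, the limit being the all-compound median minus 4 SD, cut at about 23% in these data, passing the limit was not always enough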;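 also: 0% = wells killed by 20 µM Hyamine and 100% = untreated DMSO cell wells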); conditions: HCT116 beta-catenin knockout viability, CellTiter-Glo, 60 h; at 10 µM; stronger effect = lower value
[13] = viability of PTEN-null HCT116 cells – cell-based, HCT116 clonal line, CellTiter-Glo, pilot screen (AID 824;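 active = viability at or below 27.92% in each of two runs, the all-compound median minus 4 SD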;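 also: 0% = 20 µM Hyamine control and 100% = vehicle cell control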); conditions: HCT116 PTEN-deleted viability, 60 h, at 10 µM, stronger effect = lower value
[14] = RAM pathway blockade in budding yeast – dse1pr::URA3 reporter, 5-FOA selection, pilot screen (AID 869;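 active = inhibition over a set limit, the all-compound mean plus 3 SD, in both replicate runs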;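 also: 0% = DMSO wells with no growth and 100% = 10 µM 1-NA-PP1 with full growth; RAM network block rescues cells from 5-FOA so hits raise OD615 growth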); conditions: S. cerevisiae dse1pr::URA3 5-FOA growth, OD615, 2 d; at 10 µM; stronger effect = higher value; strain carries analog-sensitive mutant Cbk1 kinase
[15] = RAM signaling pathway blockade in yeast – S. cerevisiae, Pdr1DBD-CYC8 efflux-inhibited sensitized strain, primary screen (AID 1298;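 active = RAM network inhibition above 8.4% in each of two replicates, 3 SD over the compound average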;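 also: 0% = DMSO untreated cells without growth and 100% = 10 µM 1-NA-PP1 full growth; higher means more yeast growth rescued from 5-FOA killing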); conditions: S. cerevisiae cbk1-as DSE1-URA3 strain, 5-FOA growth OD615, 2 d; at 50 µM; stronger effect = higher value
[16] = H69AR cells + 2 uM doxorubicin, measured here: viability with 2 uM doxorubicin, stronger effect = lower value
[17] = H69AR cells, compound alone cytotoxicity

Receptor tyrosine-protein kinase erbB-2 (Homo sapiens), sequence (P04626 whole entry, looked up): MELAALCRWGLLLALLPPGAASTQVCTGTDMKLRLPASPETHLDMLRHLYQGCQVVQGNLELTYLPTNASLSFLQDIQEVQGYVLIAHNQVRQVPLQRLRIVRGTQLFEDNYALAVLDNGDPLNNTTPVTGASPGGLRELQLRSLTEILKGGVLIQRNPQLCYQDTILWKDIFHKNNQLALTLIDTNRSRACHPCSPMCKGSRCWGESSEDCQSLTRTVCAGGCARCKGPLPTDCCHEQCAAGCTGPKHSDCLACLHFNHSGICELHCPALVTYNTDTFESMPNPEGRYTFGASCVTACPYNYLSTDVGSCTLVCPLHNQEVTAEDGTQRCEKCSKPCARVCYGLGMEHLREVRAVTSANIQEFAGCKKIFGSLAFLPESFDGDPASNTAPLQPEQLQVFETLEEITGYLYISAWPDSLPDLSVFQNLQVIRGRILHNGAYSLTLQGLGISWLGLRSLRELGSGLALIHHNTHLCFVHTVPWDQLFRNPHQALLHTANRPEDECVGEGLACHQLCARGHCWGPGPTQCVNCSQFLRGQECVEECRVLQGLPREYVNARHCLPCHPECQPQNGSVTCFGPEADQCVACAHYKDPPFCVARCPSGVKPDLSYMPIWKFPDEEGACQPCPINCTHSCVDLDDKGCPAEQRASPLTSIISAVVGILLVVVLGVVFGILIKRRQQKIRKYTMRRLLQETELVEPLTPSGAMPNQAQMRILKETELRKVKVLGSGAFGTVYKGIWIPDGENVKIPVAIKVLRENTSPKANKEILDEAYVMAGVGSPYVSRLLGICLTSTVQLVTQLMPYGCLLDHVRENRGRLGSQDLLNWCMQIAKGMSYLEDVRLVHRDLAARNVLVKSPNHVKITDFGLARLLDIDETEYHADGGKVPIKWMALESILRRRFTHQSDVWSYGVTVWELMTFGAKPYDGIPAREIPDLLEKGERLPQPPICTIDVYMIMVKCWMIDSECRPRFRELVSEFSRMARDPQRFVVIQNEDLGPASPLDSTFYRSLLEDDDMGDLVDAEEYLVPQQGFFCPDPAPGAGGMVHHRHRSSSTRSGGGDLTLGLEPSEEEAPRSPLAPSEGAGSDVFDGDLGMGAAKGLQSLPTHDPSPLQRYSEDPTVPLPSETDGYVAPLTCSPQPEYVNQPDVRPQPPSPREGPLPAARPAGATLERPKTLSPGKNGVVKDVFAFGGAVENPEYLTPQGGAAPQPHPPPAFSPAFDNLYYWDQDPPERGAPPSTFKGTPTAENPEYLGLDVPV

Structure (SMILES) | viability [1] [%] | Her2 level [2] | viability [3] | viability [4] | viability [5] | differential viability (reversal) ([6]; H69AR cells + 2 uM doxorubicin) | viability [6, 16] [%] | viability [6, 17] [%] | inhibition [7] | inhibition [8] | growth inhibition [9] | growth inhibition [10] | viability increase [11] | viability [12] | viability [13] | inhibition [14] | RAM network inhibition [15]
Cc1cc2nc(-c3ccco3)cc(C(F)(F)F)n2n1 | 93.5 | 90% (inactive) | 93.5% (inactive) | 102% (inactive) | 93.3% (inactive) | 6.71% (inactive) | 86.6 | 93.3 | 1.28% (inactive) | 8.17% (inactive) | -17.4% (inactive) | -8.99% (inactive) | 1.14% (inactive) | 105% (inactive) | 105% (inactive) | 1.89% (inactive) | 2.83% (inactive)
Cc1c(C(=O)OC2CCC(C)CC2)[nH]c2c1C(=O)CCC2 (stereo not given) | 69.5 | 78% (inactive) | 69.5% (inactive) | 87.6% (inactive) | 86.8% (inactive) | -4.38% (inactive) | 91.2 | 86.8 | 5.07% (inactive) | 1.97% (inactive) | -11.8% (inactive) | -6.09% (inactive) | 2.52% (inactive) | 97.7% (inactive) | 92.9% (inactive) | 1.67% (inactive) | 3.39% (inactive)
O=C(NCc1ccc(F)cc1)c1cc2ccccn2n1 | 84 | 98.5% (inactive) | 84% (inactive) | 99% (inactive) | 98.2% (inactive) | 17.5% (inactive) | 80.6 | 98.2 | -2.95% (inactive) | 4.5% (inactive) | 1.54% (inactive) | 3.24% (inactive) | -0.54% (inactive) | 99% (inactive) | 89.8% (inactive) | 0.47% (inactive) | 1.1% (inactive)
CC1CCN(C(=O)CSCC(=O)Nc2nc(-c3cccs3)cs2)CC1 | 86 | 80.5% (inactive) | 86% (inactive) | 67% (inactive) | 91.1% (inactive) | 4.54% (inactive) | 86.6 | 91.1 | -1.33% (inactive) | -1.15% (inactive) | 1.36% (inactive) | -5.56% (inactive) | -4.14% (inactive) | 100% (inactive) | 92.1% (inactive) | 0.24% (inactive) | -0.16% (inactive)
Cn1c(C(=O)NCC2CCCO2)cc2c(=O)n(C)c3ccccc3c21 (stereo not given) | 95 | 89% (inactive) | 95% (inactive) | 84.8% (inactive) | 83.6% (inactive) | 8.52% (inactive) | 75.1 | 83.6 | -2.31% (inactive) | 2.17% (inactive) | -6.67% (inactive) | 12.4% (inactive) | -4.43% (inactive) | 92.9% (inactive) | 90.7% (inactive) | 2.33% (inactive) | 0.71% (inactive)

— PubChem BioAssay
